Source: PubChem BioAssay AID1159580 (chemical genetic matrix, 2015)
Hit rate of the full screen: of about 5,500 compounds, about 2,000 (36%) were called active. About 18% were inconclusive and are not listed. Cut-off read from the data, not from the text of the source: active = normalized growth mostly below about 0.91 (no sharp cut-off); inconclusive = no clear call, values can overlap the other calls; inactive = mostly above about 0.92. The list shows a part of the results.

Assay: chemical genetic growth profiling, strain panel (AID 1159580);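 note: tested at 20 µM; growth read once vehicle control cultures reached saturation at 30 °C; 1 = growth at the plate median or of vehicle wells; lower values mean less growth of the strain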
Details: growth OD

Measured: normalized growth

O=C(c1ccccc1)c1ccc2n1CCC2C(=O)O (stereo not drawn)
inactive: S. cerevisiae deletion strains, locus YKL009W, strain mrt4, active compounds read low 0.962 | S. cerevisiae deletion strains, locus YKL068W, active compounds read low 0.979 | S. cerevisiae deletion strains, locus YKL085W, strain MDH1 (second series), active compounds read low 0.99 | S. cerevisiae deletion strains, locus YKL085W, strain MDH1, active compounds read low 0.99 | S. cerevisiae deletion strains, locus YKL160W, strain elf1, active compounds read low 1.03 | S. cerevisiae deletion strains, locus YKL190W, strain CNB1, active compounds read low 0.999 | S. cerevisiae deletion strains, locus YKR001C, strain vps1, active compounds read low 0.98 | S. cerevisiae deletion strains, locus YKR026C, strain gcn3, active compounds read low 1 | S. cerevisiae deletion strains, locus YKR091W, strain srl3, active compounds read low 0.961 | S. cerevisiae deletion strains, locus YLL001W, strain dnm1, active compounds read low 1.01 | S. cerevisiae deletion strains, locus YLL026W, active compounds read low 0.999 | S. cerevisiae deletion strains, locus YLL041C, strain sdh2, active compounds read low 0.995 | S. cerevisiae deletion strains, locus YLR027C, strain aat2, active compounds read low 0.99 | S. cerevisiae deletion strains, locus YLR039C, strain RIC1, active compounds read low 1 | S. cerevisiae deletion strains, locus YLR058C, strain SHM2, active compounds read low 1 | S. cerevisiae deletion strains, locus YLR102C, strain apc9, active compounds read low 0.974 | S. cerevisiae deletion strains, locus YLR113W, strain HOG1, active compounds read low 1.01 | S. cerevisiae deletion strains, locus YLR221C, strain rsa3, active compounds read low 1.01 | S. cerevisiae deletion strains, locus YLR258W, strain gsy2, active compounds read low 0.985 | S. cerevisiae deletion strains, locus YLR262C, strain YPT6 (second series), active compounds read low 0.996 | S. cerevisiae deletion strains, locus YLR262C, strain YPT6, active compounds read low 0.965 | S. cerevisiae deletion strains, locus YLR268W, strain sec22, active compounds read low 0.97 | S. cerevisiae deletion strains, locus YLR320W, strain mms22, active compounds read low 0.966 | S. cerevisiae deletion strains, locus YLR330W, strain CHS5, active compounds read low 0.989 | S. cerevisiae deletion strains, locus YLR342W, strain FKS1 (second series), active compounds read low 0.998 | S. cerevisiae deletion strains, locus YLR342W, strain FKS1, active compounds read low 1 | S. cerevisiae deletion strains, locus YLR357W, strain rsc2, active compounds read low 1.02 | S. cerevisiae deletion strains, locus YLR370C, strain arc18, active compounds read low 1.01 | S. cerevisiae deletion strains, locus YLR371W, strain rom2, active compounds read low 0.962 | S. cerevisiae deletion strains, locus YLR384C, strain iki3, active compounds read low 0.998 | S. cerevisiae deletion strains, locus YLR418C, strain cdc73, active compounds read low 0.987 | S. cerevisiae deletion strains, locus YML016C, strain PPZ1, active compounds read low 0.998 | S. cerevisiae deletion strains, locus YML032C, strain rad52, active compounds read low 0.991 | S. cerevisiae deletion strains, locus YML120C, strain ndi1, active compounds read low 1.01 | S. cerevisiae deletion strains, locus YML124C, strain tub3, active compounds read low 0.982 | S. cerevisiae deletion strains, locus YMR058W, strain fet3, active compounds read low 0.978 | S. cerevisiae deletion strains, locus YMR078C, strain ctf18, active compounds read low 0.968 | S. cerevisiae deletion strains, locus YMR125W, strain sto1, active compounds read low 1.01 | S. cerevisiae deletion strains, locus YMR129W, active compounds read low 0.995 | S. cerevisiae deletion strains, locus YMR205C, strain PFK2, active compounds read low 1.01 | S. cerevisiae deletion strains, locus YMR223W, strain ubp8, active compounds read low 0.972 | S. cerevisiae deletion strains, locus YMR231W, strain pep5, active compounds read low 1 | S. cerevisiae deletion strains, locus YMR307W, strain GAS1, active compounds read low 0.985 | S. cerevisiae deletion strains, locus YNL067W, strain RPL9B, active compounds read low 1.02 | S. cerevisiae deletion strains, locus YNL071W, strain lat1, active compounds read low 0.977 | S. cerevisiae deletion strains, locus YNL128W, strain TEP1, active compounds read low 0.996 | S. cerevisiae deletion strains, locus YNL153C, strain GIM3, active compounds read low 0.998 | S. cerevisiae deletion strains, locus YNL175C, strain NOP13, active compounds read low 1 | S. cerevisiae deletion strains, locus YNL183C, strain NPR1, active compounds read low 0.973 | S. cerevisiae deletion strains, locus YNL197C, strain WHI3, active compounds read low 1.01 | S. cerevisiae deletion strains, locus YNL209W, strain ssb2, active compounds read low 0.985 | S. cerevisiae deletion strains, locus YNL224C, strain SQS1, active compounds read low 1.01 | S. cerevisiae deletion strains, locus YNL233W, strain BNI4, active compounds read low 1.03 | S. cerevisiae deletion strains, locus YNL248C, strain rpa49, active compounds read low 0.968 | S. cerevisiae deletion strains, locus YNL250W, strain rad50, active compounds read low 0.986 | S. cerevisiae deletion strains, locus YNL271C, strain bni1, active compounds read low 0.96 | S. cerevisiae deletion strains, locus YNL298W, strain CLA4, active compounds read low 0.969 | S. cerevisiae deletion strains, locus YNL307C, strain MCK1, active compounds read low 0.976 | S. cerevisiae deletion strains, locus YNL322C, strain KRE1 (second series), active compounds read low 0.982 | S. cerevisiae deletion strains, locus YNL322C, strain KRE1, active compounds read low 1.01 | S. cerevisiae deletion strains, locus YNR049C, strain mso1, active compounds read low 0.983 | S. cerevisiae deletion strains, locus YNR052C, strain pop2, active compounds read low 0.97 | S. cerevisiae deletion strains, locus YOL006C, strain TOP1, active compounds read low 1.05 | S. cerevisiae deletion strains, locus YOL012C, strain htz1 0.945 | S. cerevisiae deletion strains, locus YOL147C, strain pex11, active compounds read low 0.982 | S. cerevisiae deletion strains, locus YOR001W, strain rrp6, active compounds read low 1.01 | S. cerevisiae deletion strains, locus YOR061W, strain CKA2, active compounds read low 0.997 | S. cerevisiae deletion strains, locus YOR069W, strain VPS5, active compounds read low 0.994 | S. cerevisiae deletion strains, locus YOR070C, strain gyp1, active compounds read low 1 | S. cerevisiae deletion strains, locus YOR080W, strain dia2, active compounds read low 1.01 | S. cerevisiae deletion strains, locus YOR083W, strain WHI5 (second series), active compounds read low 1.03 | S. cerevisiae deletion strains, locus YOR083W, strain WHI5, active compounds read low 1.04 | S. cerevisiae deletion strains, locus YOR106W, strain vam3, active compounds read low 1.03 | S. cerevisiae deletion strains, locus YOR136W, strain idh2, active compounds read low 0.971 | S. cerevisiae deletion strains, locus YOR144C, strain elg1, active compounds read low 0.982 | S. cerevisiae deletion strains, locus YOR184W, strain ser1, active compounds read low 0.964 | S. cerevisiae deletion strains, locus YOR231W, strain MKK1, active compounds read low 1.02 | S. cerevisiae deletion strains, locus YOR265W, strain rbl2, active compounds read low 1 | S. cerevisiae deletion strains, locus YOR270C, strain vph1, active compounds read low 0.972 | S. cerevisiae deletion strains, locus YOR290C, strain snf2, active compounds read low 0.962 | S. cerevisiae deletion strains, locus YOR316C, strain cot1, active compounds read low 0.956 | S. cerevisiae deletion strains, locus YPL051W, strain arl3, active compounds read low 1.04 | S. cerevisiae deletion strains, locus YPL055C, strain LGE1, active compounds read low 1.02 | S. cerevisiae deletion strains, locus YPL078C, strain atp4, active compounds read low 1.01 | S. cerevisiae deletion strains, locus YPL106C, strain sse1, active compounds read low 0.978 | S. cerevisiae deletion strains, locus YPL240C, strain hsp82, active compounds read low 1 | S. cerevisiae deletion strains, locus YPL256C, strain CLN2, active compounds read low 1.01 | S. cerevisiae deletion strains, locus YPR119W, strain clb2, active compounds read low 0.961 | S. cerevisiae deletion strains, locus YPR141C, strain kar3, active compounds read low 0.977 | S. cerevisiae deletion strains, locus YPR163C, strain tif3, active compounds read low 0.978 | S. cerevisiae deletion strains, locus YPR167C, strain met16, active compounds read low 0.976 | S. cerevisiae deletion strains, strain wtn01, active compounds read low 0.985 | S. cerevisiae strains, strain wild type, active compounds read low 1
